Read-out in experiment [1]: Thrombomodulin, THBD (gene 7056)
Briefly: BSK_3C_Thrombomodulin: BioMAP Diversity Plus: 3C Assay for Thrombomodulin Biomarker Activity (AID 2283029). The following applies: primary human endothelial cells (HUVEC); actives raise or lower the signal. The method in brief: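 HUVEC, 3C conditions; compound 24 h; thrombomodulin by ELISA; bidirectional curve fit vs DMSO baseline; parallel SRB total-protein staining for cytotoxicity.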

Read-out in experiment [2]: Urokinase-type plasminogen activator receptor (uPAR), PLAUR (gene 5329)
Briefly: BSK_4H_uPAR: BioMAP Diversity Plus: 4H Assay for Urokinase-type plasminogen activator receptor (uPAR) Biomarker Activity (AID 2283030). The following applies: primary human endothelial cells (HUVEC); actives raise or lower the signal. The method in brief: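 uPAR level read by ELISA on HUVEC cultures (BioMAP 4H) 24 h post-dosing, analyzed for gain or loss relative to DMSO. Parallel SRB staining assessed overt cytotoxicity.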

Read-out in experiment [3]: Vascular endothelial growth factor receptor 2 (Homo sapiens) (UniProt P35968)
The experiment is described as follows: BSK_4H_VEGFRII: BioMAP Diversity Plus: 4H Assay for Vascular endothelial growth factor receptor 2 (VEGFR2) Biomarker Activity (AID 2283031).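 On AC50: cell-surface VEGFR2 protein level quantified by ELISA.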 Particulars: primary human endothelial cells (HUVEC); actives raise or lower the signal. In a few lines:
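Measured by ELISA after 24 h of compound treatment: VEGFR2 on primary human umbilical vein endothelial cells, fitted in both directions relative to DMSO. Parallel cultures received SRB staining (560 nm) for overt cytotoxicity.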

Read-out in experiment [4]: Human Leukocyte Antigen - DR isotype (HLADR), HLA-DRA (gene 3122)
The experiment is described as follows: BSK_BE3C_HLADR: BioMAP Diversity Plus: BE3C Assay for Human Leukocyte Antigen - DR isotype (HLADR) Biomarker Activity (AID 2283032). The following applies: primary human bronchial epithelial cells; actives raise or lower the signal. In a few lines: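 Primary human bronchial epithelial cells (BE3C); 24 h chemical exposure; HLA-DR by ELISA; bidirectional curve fit vs DMSO baseline.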

Read-out in experiment [5]: Vascular cell adhesion molecule 1 (VCAM1), VCAM1 (gene 7412)
The experiment is described as follows: BSK_4H_VCAM1: BioMAP Diversity Plus: 4H Assay for Vascular cell adhesion molecule 1 (VCAM1) Biomarker Activity (AID 2283033).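 On outcome: cell-surface VCAM-1 protein measured by ELISA.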 The following applies: primary human endothelial cells (HUVEC); actives raise or lower the signal. The method in brief: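 HUVEC, 24 h post-dose; VCAM-1 by ELISA. Bidirectional curve fit vs DMSO baseline. Parallel SRB total-protein stain (0.1% SRB after 10% TCA fixation, 560 nm) for cytotoxicity.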

Read-out in experiment [6]: Monokine induced gamma interferon (MIG), CXCL9 (gene 4283)
The experiment is described as follows: BSK_BE3C_MIG: BioMAP Diversity Plus: BE3C Assay for Monokine induced gamma interferon (MIG) Biomarker Activity (AID 2283035).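 On outcome: MIG protein measured by ELISA in BE3C cultures after 24 h of dosing.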 Particulars: primary human bronchial epithelial cells; actives raise or lower the signal. In a few lines: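 hu bronchial epithelial 1° cells, 24 h cpd; MIG by ELISA; bidirectional fit, DMSO = baseline.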

Read-out in experiment [7]: Transforming growth factor beta 1 (TGFb1), TGFB1 (gene 7040)
Briefly: BSK_BE3C_TGFb1: BioMAP Diversity Plus: BE3C Assay for Transforming growth factor beta 1 (TGFb1) Biomarker Activity (AID 2283036;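 on outcome: TGF-b1 protein level measured by ELISA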). The following applies: primary human bronchial epithelial cells; actives raise or lower the signal. In a few lines: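 Read-out: ELISA for TGF-b1 in primary human bronchial epithelial cultures, 24 h post-dose. Bidirectional curve fitting vs DMSO control; gain or loss of signal both scored.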

Read-out in experiment [8]: Plasminogen activator inhibitor-1 (PAI1), SERPINE1 (gene 5054)
Briefly: BSK_BE3C_PAI1: BioMAP Diversity Plus: BE3C Assay for Plasminogen activator inhibitor-1 (PAI1) Biomarker Activity (AID 2283037). Particulars: primary human bronchial epithelial cells; actives raise or lower the signal. The method in brief:
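ELISA read-out of PAI-1 from human bronchial epithelial primary cells, 24 h post-dosing; bidirectional curve fit vs DMSO baseline, gain or loss of signal scored.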

Read-out in experiment [9]: urokinase plasminogen activator (uPA), PLAU (gene 5328)
The experiment is described as follows: BSK_BE3C_uPA: BioMAP Diversity Plus: BE3C Assay for urokinase plasminogen activator (uPA) Biomarker Activity (AID 2283038).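 On outcome: uPA protein level quantified by ELISA in cell cultures; uPA read one day after compound addition.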 The following applies: primary human bronchial epithelial cells; actives raise or lower the signal. The method in brief:
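ELISA for uPA on human primary bronchial epithelial cultures 24 h post-treatment, gain or loss against DMSO. Parallel SRB staining (0.1% after 10% TCA fixation, 560 nm) assessed overt cytotoxicity.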

Read-out in experiment [10]: Urokinase-type plasminogen activator receptor (uPAR), PLAUR (gene 5329)
Briefly: BSK_BE3C_uPAR: BioMAP Diversity Plus: BE3C Assay for Urokinase-type plasminogen activator receptor (uPAR) Biomarker Activity (AID 2283039).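 On outcome: uPAR protein level measured by ELISA on the cells; cells exposed to compound for one day before measurement.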 Particulars: primary human bronchial epithelial cells; actives raise or lower the signal. In a few lines: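 ELISA readout of uPAR on human lung primary bronchial epithelial cells, 24 h post-dosing. Bidirectional curve fit relative to DMSO vehicle baseline; gain or loss of signal both scored.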

Read-out in experiment [11]: Interleukin-6 (IL6), IL6 (gene 3569)
Briefly: BSK_CASM3C_IL6: BioMAP Diversity Plus: CASM3C Assay for Interleukin-6 (IL6) Biomarker Activity for (AID 2283040). Particulars: primary human coronary artery smooth muscle cells; actives raise or lower the signal.

Read-out in experiment [12]: Tissue plasminogen activator (tPA), PLAT (gene 5327)
Briefly: BSK_BE3C_tPA: BioMAP Diversity Plus: BE3C Assay for Tissue plasminogen activator (tPA) Biomarker Activity (AID 2283041).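 On outcome: tPA level quantified by ELISA one day after compound addition.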 Particulars: primary human bronchial epithelial cells; actives raise or lower the signal. The method in brief:
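ELISA read-out of tPA on human primary bronchial epithelial cells, 24 h post-dosing; bidirectional fit vs DMSO negative control/baseline.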

Read-out in experiment [13]: Interleukin-8 (IL8), CXCL8 (gene 3576)
Briefly: BSK_CASM3C_IL8: BioMAP Diversity Plus: CASM3C Assay for Interleukin-8 (IL8) Biomarker Activity (AID 2283042).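 Further: IL-8 protein level quantified by ELISA.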 The following applies: primary human coronary artery smooth muscle cells; actives raise or lower the signal.

Read-out in experiment [14]: Human Leukocyte Antigen - DR isotype (HLADR), HLA-DRA (gene 3122)
The experiment is described as follows: BSK_CASM3C_HLADR: BioMAP Diversity Plus: CASM3C Assay for Human Leukocyte Antigen - DR isotype (HLADR) Biomarker Activity (AID 2283043).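 Further: cell-surface HLA-DR protein level quantified by ELISA.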 The following applies: primary human coronary artery smooth muscle cells; actives raise or lower the signal.

Read-out in experiment [15]: Macrophage colony-stimulating factor (MCSF), CSF1 (gene 1435)
Briefly: BSK_CASM3C_MCSF: BioMAP Diversity Plus: CASM3C Assay for Macrophage colony-stimulating factor (MCSF) Biomarker Activity (AID 2283044).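 Further: M-CSF protein amount quantified by ELISA after 24 h exposure.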 The following applies: primary human coronary artery smooth muscle cells; actives raise or lower the signal.

Read-out in experiment [16]: Low-density lipoprotein receptor (LDLR), LDLR (gene 3949)
The experiment is described as follows: BSK_CASM3C_LDLR: BioMAP Diversity Plus: CASM3C Assay for Low-density lipoprotein receptor (LDLR) Biomarker Activity (AID 2283045).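 Further: LDLR protein level on the cell surface quantified by ELISA.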 The following applies: primary human coronary artery smooth muscle cells; actives raise or lower the signal.

Read-out in experiment [17]: Monocyte Chemoattractant Protein-1 (MCP1), CCL2 (gene 6347)
Briefly: BSK_CASM3C_MCP1: BioMAP Diversity Plus: CASM3C Assay for Monocyte Chemoattractant Protein-1 (MCP1) Biomarker Activity (AID 2283046).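 Further: MCP-1 level quantified by ELISA 24 h after dosing.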 Particulars: primary human coronary artery smooth muscle cells; actives raise or lower the signal.

A short description of experiment [18]: BSK_CASM3C_Proliferation: Cell Proliferation Assessment in the BioMAP Diversity Plus: CASM3C Assay (AID 2283047).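 Further: sulforhodamine B total protein stain as relative cell number at 560 nm; sub-confluent cells exposed 48 h before staining; fitted both ways against DMSO so gain or loss of cell number.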 The following applies: primary human coronary artery smooth muscle cells.
Read-out in experiment [19]: Monokine induced gamma interferon (MIG), CXCL9 (gene 4283)
The experiment is described as follows: BSK_CASM3C_MIG: BioMAP Diversity Plus: CASM3C Assay for Monokine induced gamma interferon (MIG) Biomarker Activity (AID 2283048).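 Further: MIG protein level measured by ELISA.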 The following applies: primary human coronary artery smooth muscle cells; actives raise or lower the signal.

Read-out in experiment [20]: Interferon-gamma inducible Protein 10 (IP10), CXCL10 (gene 3627)
The experiment is described as follows: BSK_BE3C_IP10: BioMAP Diversity Plus: BE3C Assay for Interferon-gamma inducible Protein 10 (IP10) Biomarker Activity (AID 2283034). The following applies: primary human bronchial epithelial cells; actives raise or lower the signal. The method in brief:
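ELISA readout of IP-10 in BE3C system: primary human bronchial epithelial cells, 24 h post-dosing; bidirectional curve fit vs DMSO baseline.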

Molecules are shown by their SMILES. Calls of active or inactive are those of the source. How the source made its calls: active means hit-call score of the fitted dose curve at least 0.9, where 1 is the maximum; inactive means score below 0.9.

For `ClC1=C(Cl)[C@]2(Cl)[C@H]3[C@H]([C@H]4C=C[C@H]3C4)[C@@]1(Cl)C2(Cl)Cl`, the outcome in experiment [1], in experiment [2], in [6], in experiment [9], in experiment [10] and in experiment [11] was inactive. Besides, the outcome in [12], in [13], in [15], in experiment [16], in experiment [17] and in experiment [19] was inactive. The AC50 in experiment [3] is 2.01 µM (active); in experiment [4] it was 13.1 µM (active); in experiment [5], 7.9 µM (active); in [7] it was 3.12 µM (active); in experiment [8] it was 3.97 µM (active); in experiment [14] it was 5.83 µM (active). Further, the AC50 in experiment [18] was 8.26 µM (active).
For `O=c1[nH]c(=O)[nH]c(=O)[nH]1`, the result in experiment [1], in experiment [2], in [3], in [4], in experiment [5] and in [6] was inactive. Also, the result in experiment [7], in [8], in experiment [9], in [10], in experiment [11] and in experiment [12] was inactive. Moreover, the outcome in experiment [13], in experiment [14], in experiment [15], in [16], in [17] and in experiment [18] was inactive. In addition, the outcome in [19] was inactive.
Take `O=C(O)C(Cl)(Cl)Cl`: the outcome in [1], in [2], in experiment [3], in [4], in experiment [5] and in [20] was inactive. Besides, the result in [6], in [7], in [8], in experiment [9], in [10] and in experiment [11] was inactive. In addition, the result in experiment [12], in experiment [13], in [14], in experiment [15], in experiment [16] and in [17] was inactive. The result in [18] and in experiment [19] was inactive.
Turning to `COP(=S)(OC)Oc1c(Cl)cc(C)cc1Cl`, the outcome in experiment [1], in experiment [2], in experiment [3], in experiment [4], in experiment [20] and in experiment [6] was inactive. Besides, the result in experiment [7], in experiment [8], in experiment [9], in experiment [10], in experiment [11] and in experiment [12] was inactive. The outcome in experiment [14], in experiment [15], in experiment [16], in [17] and in [19] was inactive. Besides, the AC50 in experiment [5] was 26.9 µM (active); in experiment [13], 0.213 µM (active); in experiment [18] it was 20 µM (active).
With `O=C(OC1CCCCC1)c1ccccc1C(=O)OC1CCCCC1`, the result in experiment [1], in experiment [6], in experiment [7], in [8], in experiment [9] and in experiment [10] was inactive. The result in experiment [11], in [13], in [14], in [15], in [17] and in experiment [19] was inactive. Further, the AC50 was 13 µM (active) in experiment [2]; 9.97 µM (active) in experiment [3]; 13 µM (active) in [4]; 20.9 µM (active) in experiment [5]; 20.9 µM (active) in experiment [20]; 8.39 µM (active) in experiment [12]. Also, the AC50 in experiment [16] was 34.2 µM (active); in experiment [18], 33.4 µM (active).
For the compound `CC(C)(C)CC(C)(C)c1ccc(O)cc1`, the outcome in experiment [1] and in experiment [3] was inactive. Further, the AC50 in experiment [2] was 9.65 µM (active); in [4], 19.3 µM (active); in experiment [5], 7.98 µM (active); in [20], 16.6 µM (active); in experiment [6] it was 34.5 µM (active); in experiment [7] it was 14.7 µM (active). Further, the AC50 in experiment [8] was 30.9 µM (active); in experiment [9], 26.6 µM (active); in experiment [10], 30 µM (active); in experiment [11] it was 12 µM (active); in experiment [12], 13.2 µM (active); in experiment [13] it was 30.3 µM (active). Moreover, the AC50 in [14] is 11.2 µM (active); in experiment [15], 11.3 µM (active); in [16] it was 16 µM (active); in experiment [17] it was 11.9 µM (active); in experiment [18], 10.1 µM (active); in experiment [19], 26.4 µM (active).

As usually defined, the AC50 is the midpoint of the concentration-response curve, whichever way the signal moves.

For the origin of these results see PubChem BioAssay (EPA / NIEHS).
